Assay outcomes: PubChem BioAssay, several laboratories
FXIIa mix inh = human factor XIIa inhibitors, primary screen, biochemical, pooled compound mixtures, fluorogenic substrate | purified FXIIa | inhibition, % at 5 µM | actives 0.2% (n = 62,000) | AID 684, 2007;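 further: 0% = enzyme without compound and 100% = no enzyme blank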
ROCK2 inh = inhibitors of human ROCK2 kinase, primary screen, biochemical, high-throughput, luminescence; Rho-associated protein kinase 2 (Homo sapiens), O75116; purified ROCK2, Kinase-Glo ATP depletion luminescence; inhibition, % at 6 µM; actives 0.35% (n = 60,000); AID 604, 2007;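 active means inhibition above the screen-wide mean inhibition plus 3 SD, cut at about 18% in these data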;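 further: plate controls were DMSO wells for no effect and Y-27632 control wells after no-enzyme background subtraction for full effect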
FXIa mix inh = FXIa protease inhibitors in compound pools, primary screen, biochemical, 10-compound mixtures; Coagulation factor XI (Homo sapiens), P03951; purified FXIa, fluorogenic substrate, pooled mixtures; inhibition, % at 5 µM; actives 0.19% (n = 62,000);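 further: each value is inhibition by a whole ten-compound pool holding the compound; 0% = enzyme with no mixture and 100% = wells lacking enzyme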
Target sequence (P03951 19-387 limits assumed): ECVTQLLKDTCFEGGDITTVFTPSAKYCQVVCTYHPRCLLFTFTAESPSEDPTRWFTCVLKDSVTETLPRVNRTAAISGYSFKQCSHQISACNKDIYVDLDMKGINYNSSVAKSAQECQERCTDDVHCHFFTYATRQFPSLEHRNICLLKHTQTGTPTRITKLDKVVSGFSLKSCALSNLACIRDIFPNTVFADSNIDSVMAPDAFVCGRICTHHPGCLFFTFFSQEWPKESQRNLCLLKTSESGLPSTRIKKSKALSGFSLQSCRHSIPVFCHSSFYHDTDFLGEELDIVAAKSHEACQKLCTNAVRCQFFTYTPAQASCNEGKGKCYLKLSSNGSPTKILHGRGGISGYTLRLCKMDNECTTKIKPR
Target sequence (P03951 388-625 limits assumed): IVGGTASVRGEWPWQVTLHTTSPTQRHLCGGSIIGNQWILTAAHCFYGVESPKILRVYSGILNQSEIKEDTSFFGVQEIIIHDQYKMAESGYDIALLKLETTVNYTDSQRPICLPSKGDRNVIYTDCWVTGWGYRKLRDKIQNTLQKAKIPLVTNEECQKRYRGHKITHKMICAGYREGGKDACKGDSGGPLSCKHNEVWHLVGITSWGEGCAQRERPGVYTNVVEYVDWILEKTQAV
PKA kinase inh = inhibitors of human PKA kinase activity, primary screen, biochemical, ATP-depletion luminescence, Kemptide substrate; cAMP-dependent protein kinase catalytic subunit alpha (Homo sapiens), P17612; PKA Kemptide phosphorylation, Kinase-Glo ATP luminescence; inhibition, % at 6 µM; actives 0.1% (n = 65,000);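 active means inhibition above the screen-wide mean inhibition plus 3 SD, cut at about 21% in these data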
* hit, by the source's call; nt = no result given. This is a sample that favours compounds with a hit; in the whole collection about 0.54% have one here. Unless noted, no stated cut-off is given here; in the data, active means inhibition above about 20% (passing the limit was not always enough); inactive means the rest.

SMILES	FXIIa mix inh	ROCK2 inh	FXIa mix inh	PKA kinase inh
CCN1C(=O)CC(N2CCC(Nc3ccc(OC)cc3)CC2)C1=O (configuration not stated)	2	0	21*	-1
COCCCn1c(=S)[nH]c2ncccc2c1=O	4	5	2	12
CCCCNC(=O)c1nc2ncc(Br)cn2n1	3	7	25*	10
C=CCn1c(SCC(N)=O)nnc1-c1cc(Br)ccc1O	4	4	2	5
COCCN(CCOC)S(=O)(=O)c1ccc(C(=O)Nc2nc(-c3ccncc3)cs2)cc1	14	19*	7	12
CC1CNCCN1S(=O)(=O)c1cccc2cnccc12 (configuration not stated)	2	107*	2	46*
Nc1cccc(-n2nncc2-c2ccc(Cl)cc2)c1	3	nt	5	9
Nc1nonc1-c1nc2ccccc2[nH]1	-12	61*	3	19
CCn1cc(C(=O)NCCOC)c(=O)c2ccc(C)nc21	-9	-1	0	0
Cc1cc(NC(=O)Cn2cc(C(F)(F)F)cc(Cl)c2=O)no1	8	6	-2	10
Cc1cc(NC(=O)c2noc3c2CCc2ccccc2-3)no1	10	-2	42*	-5
CN(C)c1ccc(-c2ccncc2)cc1	-3	19*	1	8
O=C(COC(=O)c1ccccn1)Nc1c(Cl)cccc1Cl	0	-1	7	7
C=CCn1c(SC(C)C(=O)NC2(C#N)CCCCC2)nnc1-c1ccc(OC)cc1 (configuration not stated)	4	nt	22*	3
CC12CCC(C(=O)NCc3ccccc3)(OC1=O)C2(C)C (configuration not stated)	-3	0	6	0
COc1ccc(NC(=O)C2CC(=O)N(c3cc(C)ccc3C)C2)cc1 (configuration not stated)	2	2	67*	5
CC1(C)NC(=O)N(CC(O)COC2CCCCC2)C1=O (configuration not stated)	20*	3	3	12
COCCn1c(=S)[nH]c2ncccc2c1=O	8	-2	38*	-4
CC(C)n1nnnc1SCC(=O)NCc1ccco1	-5	6	22*	13
C=CCn1c(SCC(=O)NCC(=O)OCC)nnc1-c1cccc(OC)c1	12	2	-30	5
COC(=O)c1ccc(C2C(C(=O)OCC(C)C)=C(C)N=C3SCCC(=O)N32)cc1 (configuration not stated)	9	-3	29*	-4
O=S(=O)(c1cccc2cnccc12)N1CCCNCC1	-30	nt	-4	nt
CCn1c(COc2cccc(OC)c2)nnc1SCC(=O)Nc1cccc(OC)c1	7	2	2	-3
COc1cccc(-n2c(SCC(=O)N3CCOCC3)nnc2-c2c[nH]c3ccccc23)c1	6	6	24*	6
CC(C)(C)NCCCCOc1ccc(F)cc1	26*	8	0	8
SMILES	FXIIa mix inh	ROCK2 inh	FXIa mix inh	PKA kinase inh
Cc1ccc(Nc2nc(N)nc(CN3CCN(C(=O)c4ccco4)CC3)n2)cc1Cl	-1	0	10	1
O=C(c1cn(-c2ccccc2)nc1-c1ccncc1)n1nnc2ccccc21	58*	6	87*	7
COC(=O)C1=C(C)N=C2SCCC(=O)N2C1c1ccc(C(=O)OC)cc1 (configuration not stated)	-1	6	-6	9
C=CCOc1nc2c(c(=O)n(C)c(=O)n2C)n1Cc1c(Cl)cccc1Cl	17	10	7	4
CCn1c(SCC(=O)N2CCC(C(N)=O)(N3CCCCC3)CC2)nnc1-c1ccccc1	nt	-9	nt	-6
CCn1cc(C(=O)Nn2cnnc2)c(=O)c2ccc(C)nc21	-7	20*	6	7
CCOc1ccc2[nH]c(=O)c(C(c3nnnn3Cc3ccco3)N3CCCC(C)C3)cc2c1 (configuration not stated)	-21	1	-5	9
Cc1ccc(C(=O)CC2(O)C(=O)N(CN3CCOCC3)c3ccccc32)cc1 (configuration not stated)	73*	3	9	9
O=C(Nc1ccncc1)Nc1ccc(F)cc1F	2	23*	6	3
Cn1cc(Cl)c(-c2nc3ccccc3[nH]2)n1	2	nt	2	8
Cc1cc(Oc2ccccc2)nc(OCC#N)n1	38*	5	2	8
COC(=O)c1cccc2c1-c1ccccc1/C2=N/O	2	20*	5	18
CN(CCOc1ccc(Cl)cc1)c1ccc(S(=O)(=O)N2CCCCC2)cn1	2	4	40*	5
c1coc(-c2nnc3sc(-c4cccs4)nn23)c1	nt	-8	nt	4
Nc1nonc1-n1nncc1-c1ccccc1	-3	nt	4	28*
CN(C)c1ccc(C(c2nnnn2C2CCCCC2)N2CCN(C(=O)c3ccco3)CC2)cc1 (configuration not stated)	4	5	10	6
Cc1noc(C)c1CSc1nnc2sc3ccccc3n12	0	-2	1	13
O=C(COC(=O)c1ccccc1)NCc1ccco1	35*	2	6	8
Nc1nc2ccccc2n1C(=O)CCc1ccccc1	2	146*	2	4
Cc1ccc(C2Nc3ccccc3C(=O)N2Cc2ccco2)cc1 (configuration not stated)	-19	-5	2	-9
Cc1cc(Oc2ccccc2)nc(N)n1	9	4	-1	0
COc1ccc2c(Cl)c(-c3nnc(SCC(N)=O)n3C)sc2c1	-1	0	5	3
O=C(O)c1cn(-c2ccccc2)nc1-c1ccncc1	6	0	3	7
CN(CCO)c1ncnc2nc[nH]c12	-17	37*	2	15
N#CC1=C(N)Oc2cc(O)ccc2C1c1cccs1 (configuration not stated)	3	4	8	0
SMILES	FXIIa mix inh	ROCK2 inh	FXIa mix inh	PKA kinase inh
Nc1nc(-c2ccco2)nn1C(=O)CCc1ccccc1	-15	1	6	-1
N#Cc1cccc(NC(=O)NCCc2c[nH]c3ccccc23)c1	-14	22*	8	8
Clc1cccc(Cl)c1COc1ccccn1	30*	-2	3	9
N#CC1=C(N)Oc2cc(O)ccc2C1c1ccncc1 (configuration not stated)	8	21*	4	10
O=C1CCC(C(=O)O)(c2ccccc2)C1 (configuration not stated)	10	0	8	4
CC(C)c1nnc(SCC(=O)NCc2ccco2)n1C	3	0	-3	-2
CN1CCN(S(=O)(=O)c2ccc(N(C)Cc3cccs3)nc2)CC1	9	8	5	5
Clc1nc(-c2n[nH]nc2Cl)n[nH]1	6	nt	4	nt
O=C(CCC(=O)Nc1ccc(Oc2ccccc2)cc1)NCCO	-1	6	-3	8
COc1ccc2c(Cl)c(C(N)=O)sc2c1	6	50*	6	29*
CCCCOC(=O)C1Cc2ccccc2C(=O)O1 (configuration not stated)	6	6	2	11
